Data reported in the supplement of paper PMC10849652.
Targets with a hit are over-represented here; the source holds about 7,900 in all. About 0.6% of all pairs of compound and target were hits. Values without a mark were called inactive.

How the values were obtained:
Experiment in all cases: log2 fold change, soluble protein after heating vs DMSO (PISA); higher = thermal stabilisation; K562 cells, 10 uM, 30 min; active = over 0.2 and 3.5 SD of the protein, either way, in both replicates (recomputed)
bafetinib = compound: Cc1ccc(NC(=O)c2ccc(CN3CC[C@H](N(C)C)C3)c(C(F)(F)F)c2)cc1Nc1nccc(-c2cncnc2)n1 [bafetinib]
Summary of the method: (§1)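 Aliquots of K562 cells (2×10^6 cells/mL) treated with 10 μM compound for 30 min were heated for 3 min over 48°C-58°C. After pooling and extraction in PBS with 0.5% NP-40 at 4°C, soluble protein from a 21,000xg, 90 min spin was quantified by TMTpro 16plex LC-MS/MS with channel sums equalised. Thermal stability is expressed against control samples, from duplicates, as a log2 fold change.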

[1] = compound: Cc1cccc(CC(=O)N2CCc3c2ccc(-c2cn(C)c4ncnc(N)c24)c3F)n1
Summary of the method: as §1

nilotinib = compound: Cc1cn(-c2cc(NC(=O)c3ccc(C)c(Nc4nccc(-c5cccnc5)n4)c3)cc(C(F)(F)F)c2)cn1 [nilotinib]
Summary of the method: as §1

[2] = compound: Cc1nc(Nc2n[nH]c3c2CN(C(=O)N[C@H](CN(C)C)c2ccccc2)C3(C)C)c2sccc2n1
Summary of the method: as §1

dasatinib = compound: Cc1nc(Nc2ncc(C(=O)Nc3c(C)cccc3Cl)s2)cc(N2CCN(CCO)CC2)n1 [dasatinib]
Summary of the method: as §1

[3] = compound: Cc1ncc(-c2ccnc(Nc3ccc(S(C)(=O)=O)cc3)n2)n1C(C)C
Summary of the method: as §1

[4] = compound: Cn1cc(-c2ccc3c(c2)CCN3C(=O)Cc2cccc(C(F)(F)F)c2)c2c(N)ncnc21
Summary of the method: as §1

[5] = compound: Cn1cc(-c2ccc3nnc(C(F)(F)c4ccc5ncccc5c4)n3n2)cn1
Summary of the method: as §1

tipifarnib = compound: Cn1cncc1[C@@](N)(c1ccc(Cl)cc1)c1ccc2c(c1)c(-c1cccc(Cl)c1)cc(=O)n2C [tipifarnib]
Summary of the method: as §1

mubritinib = compound: FC(F)(F)c1ccc(/C=C/c2nc(COc3ccc(CCCCn4ccnn4)cc3)co2)cc1 [mubritinib]
Summary of the method: as §1

[6] = compound: NC(=O)Nc1cc(-c2cccc(F)c2)sc1C(=O)N[C@H]1CCCNC1
Summary of the method: as §1

[7] = compound: NC(=O)c1cnc(N[C@@H]2CCCC[C@@H]2N)nc1Nc1cccc(-n2nccn2)c1
Summary of the method: as §1

[8] = compound: NC1(c2ccc(-c3nc4ccn5c(=O)[nH]nc5c4cc3-c3ccccc3)cc2)CCC1
Summary of the method: as §1

[9] = compound: NCC(=O)Nc1ccc(-n2nc(C(F)(F)F)cc2-c2ccc3c(ccc4ccccc43)c2)cc1
Summary of the method: as §1

entinostat = compound: Nc1ccccc1NC(=O)c1ccc(CNC(=O)OCc2cccnc2)cc1 [entinostat]
Summary of the method: as §1

vorinostat = compound: O=C(CCCCCCC(=O)Nc1ccccc1)NO [vorinostat]
Summary of the method: as §1

citarinostat = compound: O=C(CCCCCCNC(=O)c1cnc(N(c2ccccc2)c2ccccc2Cl)nc1)NO [citarinostat]
Summary of the method: as §1

silmitasertib = compound: O=C(O)c1ccc2c(c1)nc(Nc1cccc(Cl)c1)c1ccncc12 [silmitasertib]
Summary of the method: as §1

[10] = compound: O=C1NC(=O)C(c2cnc3ccccn23)=C1c1cn2c3c(cc(F)cc13)CN(C(=O)N1CCCCC1)CC2
Summary of the method: as §1

[11] = compound: c1cc(OCCN2CCCCC2)cc(-c2n[nH]c3ccc(-c4nnc[nH]4)cc23)c1
Summary of the method: as §1

Sequence of UniProt Q9Y2L5 (Q9Y2L5 whole entry, looked up): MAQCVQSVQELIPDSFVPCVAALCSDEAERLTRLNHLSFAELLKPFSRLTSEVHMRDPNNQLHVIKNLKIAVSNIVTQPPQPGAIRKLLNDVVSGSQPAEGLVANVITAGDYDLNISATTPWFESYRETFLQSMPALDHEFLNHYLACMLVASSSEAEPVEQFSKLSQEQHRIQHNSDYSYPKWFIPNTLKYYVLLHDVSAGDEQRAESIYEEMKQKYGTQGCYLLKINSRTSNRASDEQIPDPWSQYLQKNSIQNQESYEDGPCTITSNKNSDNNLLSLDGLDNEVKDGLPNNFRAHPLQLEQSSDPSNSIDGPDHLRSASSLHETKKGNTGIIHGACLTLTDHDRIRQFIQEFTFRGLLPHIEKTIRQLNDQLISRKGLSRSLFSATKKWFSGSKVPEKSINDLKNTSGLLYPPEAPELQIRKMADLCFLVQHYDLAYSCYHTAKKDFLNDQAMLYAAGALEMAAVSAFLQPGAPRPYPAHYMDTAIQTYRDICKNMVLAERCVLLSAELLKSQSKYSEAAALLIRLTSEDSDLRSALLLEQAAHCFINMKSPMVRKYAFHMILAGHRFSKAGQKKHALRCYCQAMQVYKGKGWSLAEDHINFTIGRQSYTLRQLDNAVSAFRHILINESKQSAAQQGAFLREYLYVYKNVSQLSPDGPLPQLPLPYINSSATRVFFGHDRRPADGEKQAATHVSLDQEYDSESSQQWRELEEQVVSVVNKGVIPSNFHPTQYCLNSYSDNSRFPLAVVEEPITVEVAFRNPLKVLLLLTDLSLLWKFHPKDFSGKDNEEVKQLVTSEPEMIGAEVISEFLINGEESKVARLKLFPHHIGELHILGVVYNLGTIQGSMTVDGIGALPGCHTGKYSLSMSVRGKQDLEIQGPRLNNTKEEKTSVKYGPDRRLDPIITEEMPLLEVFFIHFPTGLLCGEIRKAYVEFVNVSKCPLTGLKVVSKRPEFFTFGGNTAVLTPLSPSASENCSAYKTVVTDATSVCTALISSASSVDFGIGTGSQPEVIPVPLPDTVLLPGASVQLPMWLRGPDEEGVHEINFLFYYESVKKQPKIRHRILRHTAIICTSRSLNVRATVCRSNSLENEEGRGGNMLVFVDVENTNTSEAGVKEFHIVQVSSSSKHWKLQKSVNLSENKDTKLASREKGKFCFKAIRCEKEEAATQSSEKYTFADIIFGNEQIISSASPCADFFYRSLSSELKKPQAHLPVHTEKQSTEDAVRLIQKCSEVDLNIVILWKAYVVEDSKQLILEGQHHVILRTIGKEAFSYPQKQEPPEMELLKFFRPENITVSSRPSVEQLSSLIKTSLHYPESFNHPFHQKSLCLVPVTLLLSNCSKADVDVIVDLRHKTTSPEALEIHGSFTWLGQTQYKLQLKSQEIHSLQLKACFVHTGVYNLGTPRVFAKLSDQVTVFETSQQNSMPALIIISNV
Sequence of UniProt Q8WVY7 (Q8WVY7 whole entry, looked up): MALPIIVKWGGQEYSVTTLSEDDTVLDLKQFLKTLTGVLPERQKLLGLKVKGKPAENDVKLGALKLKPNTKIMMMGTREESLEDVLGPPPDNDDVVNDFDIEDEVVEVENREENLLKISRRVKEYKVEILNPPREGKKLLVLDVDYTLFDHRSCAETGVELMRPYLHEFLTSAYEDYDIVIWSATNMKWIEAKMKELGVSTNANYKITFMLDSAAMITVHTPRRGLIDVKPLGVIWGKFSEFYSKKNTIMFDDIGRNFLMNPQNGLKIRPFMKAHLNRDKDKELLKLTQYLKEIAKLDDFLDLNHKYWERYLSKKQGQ
Sequence of UniProt O95379 (O95379 whole entry, looked up): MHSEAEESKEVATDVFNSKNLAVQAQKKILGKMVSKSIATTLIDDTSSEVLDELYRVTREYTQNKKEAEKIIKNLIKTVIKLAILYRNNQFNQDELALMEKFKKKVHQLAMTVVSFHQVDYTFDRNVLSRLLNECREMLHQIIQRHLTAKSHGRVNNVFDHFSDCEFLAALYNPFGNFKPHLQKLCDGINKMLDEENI
Sequence of UniProt P22314 (P22314 whole entry, looked up): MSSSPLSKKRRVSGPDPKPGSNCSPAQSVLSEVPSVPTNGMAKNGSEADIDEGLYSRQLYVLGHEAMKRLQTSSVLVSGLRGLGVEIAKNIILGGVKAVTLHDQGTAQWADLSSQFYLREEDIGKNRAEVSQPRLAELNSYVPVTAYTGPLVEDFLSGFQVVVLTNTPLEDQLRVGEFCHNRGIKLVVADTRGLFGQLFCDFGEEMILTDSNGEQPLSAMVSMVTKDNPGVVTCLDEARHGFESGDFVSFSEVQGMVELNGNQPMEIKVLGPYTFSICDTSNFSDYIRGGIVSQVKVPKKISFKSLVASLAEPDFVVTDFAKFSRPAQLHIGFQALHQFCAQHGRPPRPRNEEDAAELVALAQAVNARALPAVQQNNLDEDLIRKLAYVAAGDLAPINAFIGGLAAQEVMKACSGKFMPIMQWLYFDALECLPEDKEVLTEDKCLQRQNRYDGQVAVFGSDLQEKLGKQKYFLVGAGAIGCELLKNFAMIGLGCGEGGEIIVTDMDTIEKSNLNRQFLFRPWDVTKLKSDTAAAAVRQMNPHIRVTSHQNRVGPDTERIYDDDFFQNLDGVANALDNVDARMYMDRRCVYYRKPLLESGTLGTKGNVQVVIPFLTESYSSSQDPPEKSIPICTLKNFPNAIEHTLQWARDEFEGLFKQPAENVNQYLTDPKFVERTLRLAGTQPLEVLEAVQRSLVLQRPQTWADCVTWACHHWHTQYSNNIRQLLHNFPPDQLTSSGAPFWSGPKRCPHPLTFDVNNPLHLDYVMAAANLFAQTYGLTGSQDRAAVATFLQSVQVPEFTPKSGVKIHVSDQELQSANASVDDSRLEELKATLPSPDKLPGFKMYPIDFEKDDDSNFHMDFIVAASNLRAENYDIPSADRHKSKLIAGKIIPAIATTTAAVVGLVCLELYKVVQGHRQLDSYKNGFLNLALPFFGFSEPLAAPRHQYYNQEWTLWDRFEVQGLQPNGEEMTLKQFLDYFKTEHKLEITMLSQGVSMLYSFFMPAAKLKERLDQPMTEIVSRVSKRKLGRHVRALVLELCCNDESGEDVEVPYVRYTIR
Sequence of UniProt Q99986 (Q99986 whole entry, looked up): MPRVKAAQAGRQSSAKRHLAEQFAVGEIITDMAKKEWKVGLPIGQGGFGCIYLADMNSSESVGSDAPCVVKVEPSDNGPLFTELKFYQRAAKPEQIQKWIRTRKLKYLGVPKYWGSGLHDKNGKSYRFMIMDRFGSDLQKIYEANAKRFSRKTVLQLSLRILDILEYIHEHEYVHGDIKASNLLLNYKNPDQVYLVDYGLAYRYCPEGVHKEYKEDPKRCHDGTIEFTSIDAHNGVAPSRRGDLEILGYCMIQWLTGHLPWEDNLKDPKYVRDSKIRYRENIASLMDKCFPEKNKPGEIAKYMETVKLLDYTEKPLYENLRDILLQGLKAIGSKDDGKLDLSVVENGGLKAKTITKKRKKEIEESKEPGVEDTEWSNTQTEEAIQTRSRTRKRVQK
Sequence of UniProt Q8IZ69 (Q8IZ69 whole entry, looked up): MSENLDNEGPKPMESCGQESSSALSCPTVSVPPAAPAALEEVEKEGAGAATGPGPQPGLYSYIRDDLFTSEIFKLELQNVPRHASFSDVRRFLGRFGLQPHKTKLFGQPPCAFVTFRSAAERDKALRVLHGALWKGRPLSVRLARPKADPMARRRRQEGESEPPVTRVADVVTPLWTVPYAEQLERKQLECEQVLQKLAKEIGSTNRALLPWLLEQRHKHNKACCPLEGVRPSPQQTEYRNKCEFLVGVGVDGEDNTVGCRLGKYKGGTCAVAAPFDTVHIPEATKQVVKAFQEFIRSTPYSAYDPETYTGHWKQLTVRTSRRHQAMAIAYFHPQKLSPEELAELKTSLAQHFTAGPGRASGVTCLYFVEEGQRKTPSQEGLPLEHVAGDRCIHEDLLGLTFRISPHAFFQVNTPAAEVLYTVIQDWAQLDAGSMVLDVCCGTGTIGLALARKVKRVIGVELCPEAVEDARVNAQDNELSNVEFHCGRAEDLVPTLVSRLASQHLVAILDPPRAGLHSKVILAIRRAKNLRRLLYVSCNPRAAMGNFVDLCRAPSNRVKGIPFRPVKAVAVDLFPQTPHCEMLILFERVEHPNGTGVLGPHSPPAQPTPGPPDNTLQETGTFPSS
Sequence of UniProt Q9H6R7 (Q9H6R7 whole entry, looked up): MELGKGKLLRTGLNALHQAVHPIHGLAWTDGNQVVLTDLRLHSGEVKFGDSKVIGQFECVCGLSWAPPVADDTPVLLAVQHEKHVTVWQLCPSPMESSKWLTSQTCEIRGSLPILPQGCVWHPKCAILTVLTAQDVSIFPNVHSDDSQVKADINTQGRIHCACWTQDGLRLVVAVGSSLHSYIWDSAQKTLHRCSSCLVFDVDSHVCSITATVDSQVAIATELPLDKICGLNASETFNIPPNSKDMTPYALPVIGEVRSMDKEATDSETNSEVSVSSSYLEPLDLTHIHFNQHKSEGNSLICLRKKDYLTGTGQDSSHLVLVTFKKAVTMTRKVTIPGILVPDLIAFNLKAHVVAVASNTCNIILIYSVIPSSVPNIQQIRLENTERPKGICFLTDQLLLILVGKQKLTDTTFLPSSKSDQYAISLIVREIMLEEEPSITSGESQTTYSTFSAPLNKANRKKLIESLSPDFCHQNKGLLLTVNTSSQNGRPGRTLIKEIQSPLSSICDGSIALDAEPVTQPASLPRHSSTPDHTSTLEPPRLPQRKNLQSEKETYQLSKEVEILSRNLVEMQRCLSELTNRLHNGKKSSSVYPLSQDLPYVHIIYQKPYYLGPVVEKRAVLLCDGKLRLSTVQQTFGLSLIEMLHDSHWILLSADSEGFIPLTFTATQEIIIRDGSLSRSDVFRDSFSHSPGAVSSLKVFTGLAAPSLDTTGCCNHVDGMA

Target | log2 fold change (bafetinib) | log2 fold change [1] | log2 fold change (nilotinib) | log2 fold change [2] | log2 fold change (dasatinib) | log2 fold change [3] | log2 fold change [4] | log2 fold change [5] | log2 fold change (tipifarnib) | log2 fold change (mubritinib) | log2 fold change [6] | log2 fold change [7] | log2 fold change [8] | log2 fold change [9] | log2 fold change (entinostat) | log2 fold change (vorinostat) | log2 fold change (citarinostat) | log2 fold change (silmitasertib) | log2 fold change [10] | log2 fold change [11]
UBA1 (UniProt P22314) | 0.034 | 0.187 | -0.089 | -0.062 | -0.216 | 0.062 | 0.027 | 0.121 | -0.235 | 0.395 (active) | -0.044 | -0.112 | -0.275 | -0.101 | 0.159 | 0.167 | 0.125 | 0.018 | -0.013 | -0.028
TRAPPC8 (UniProt Q9Y2L5) | -0.037 | 0.044 | -0.055 | -0.04 | -0.133 | 0.059 | 0 | 0.004 | -0.013 | 0.045 | -0.039 | -0.082 | -0.168 | -0.028 | 0.042 | 0.053 | 0.051 | 0.07 | -0.016 | -0.205
UBLCP1 (UniProt Q8WVY7) | 0.016 | -0.034 | -0.101 | 0.074 | -0.063 | 0.116 | -0.052 | 0.006 | -0.072 | 0.155 | -0.084 | -0.009 | -0.165 | -0.048 | 0.122 | 0 | 0.085 | 0.049 | -0.142 | 0.035
TNFAIP8 isoform 4 (UniProt O95379) | -0.079 | 0.014 | -0.045 | -0.095 | -0.109 | 0.007 | 0.047 | 0.005 | -0.023 | 0.031 | -0.032 | -0.091 | -0.061 | 0.029 | 0.018 | 0.207 (active) | 0.012 | 0.147 | -0.073 | 0.087
VRK1 (UniProt Q99986) | 0.035 | 0.078 | -0.074 | 0.542 (active) | -0.224 | 0.164 | 0.057 | 0.028 | -0.041 | 0.008 | -0.056 | 0.025 | -0.11 | -0.144 | 0.059 | 0.046 | 0.023 | -0.028 | -0.138 | 0.063
TMEM263 (UniProt Q8WUH6) | -0.434 | 0.037 | -0.079 | -0.027 | -0.249 | 0.124 | -0.011 | 0.02 | -0.182 | 0.054 | -0.044 | -0.335 | -0.389 | -0.299 | 0.123 | 0.058 | 0.068 | 0.057 | -0.08 | -0.037
TRMT2A (UniProt Q8IZ69) | 0.059 | -0.001 | 0.021 | -0.048 | -0.019 | -0.064 | 0 | 0.009 | 0.03 | -0.005 | -0.031 | -0.128 | -0.091 | -0.003 | 0.022 | 0.03 | -0.03 | -0.003 | 0.018 | -0.062
WDCP (UniProt Q9H6R7) | -0.052 | -0.05 | -0.149 | -0.12 | -0.074 | -0.035 | -0.099 | -0.001 | -0.029 | 0 | 0.062 | 0.049 | -0.011 | -0.025 | 0.019 | 0.037 | 0.118 | 0.172 | -0.033 | -0.035
